About 1,400 (4.5%) of roughly 31,000 sequences were called active. This is one part of a sample in which actives are shown more often than they occur. Values without a mark were called inactive.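 Rule for the calls: active = median seed-adjusted z-score above 1 or below -1; inactive = the rest.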

This assay can be described thus: Novel Modifiers of Survival Motor Neuron (SMN) Protein: Gene Identification via Genome-wide siRNA Screen.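 Note: luminescence tracks full-length SMN protein made from the SMN2 reporter.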 Conditions: HEK293T SMN2-luciferase reporter, siRNA knockdown, 72 h; actives lie on both sides. In short, it runs like this: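 HEK293T cells stably expressing an SMN2 splicing/cDNA-luciferase reporter were reverse-transfected with a druggable-genome siRNA library and read by luminescence at 72 hours; hits defined by MAD score above 1.0 or below -1.0.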
(In general: In a reporter assay the amount or activity of a reporter protein is the signal.)
In the case of UGCCCGCUGUAGAUGAGAATT against APOC2, the median seed-adjusted z-score is -0.0599. As for CCCAAUCCCUAUUUGAGAATT against ADRA1D, the figure is -0.18. The same measure for GCCUCGCUGUGAUCUGAUUTT against CACNG6: -0.0499; for GCUCAUUGUACAUCUCAGATT against ZNF26: 0. Take GGGUUGUUUCAAUCUAACATT against HDAC2: the median seed-adjusted z-score is -1.27 (active). As for CCAUAGCAGUAAUGAUACATT against GRIN3A, the figure is 0.241. The same measure for CUCUCUCUCUACGAACAUUTT against TCF7: -0.338; for GCUUUUACAACAUUUCGAATT against SLC30A4: 0.158. On to UCACAGAGCCUAUUAUUUUTT against PRKY, for which the median seed-adjusted z-score was 0.168. The same measure for AAAUGUAACCUUUUGCUUUTT against DAD1: -0.45. In the case of ACCGAGAGAUGGUAUAUGATT against SUPT4H1, the median seed-adjusted z-score is -1.01 (active). For GCAGAAUACUUCUAUGAAUTT against WIF1, the median seed-adjusted z-score was -0.521. The same measure for GAAACAAAGUCUUAAUAUUTT against ATP1A4: 0.116; for GCUGUGGAUUGUCCAACAATT against NPY5R: 0.213; for CGAUGACUCAGAAAAGCGATT against ARHGEF10: 0.22. As for AGAGAUCACCGAUUACAGATT against ISG20, the figure is 0.0209. On to AGUGUACAAUCGAUAAAAATT against ESR2, for which the median seed-adjusted z-score is -1.1 (active). In the case of GAAAUUUCUUAGGAACUCATT against ADH1B, the median seed-adjusted z-score was 0.325. With GCAUGGUACUCUAUAGUCUTT against FAT4, the median seed-adjusted z-score was -0.363.

As to AGAGCGAGCCUUUGCUGAUTT against DAD1, the median seed-adjusted z-score is -0.45.

On to GCAGCAACCUUGUCAUCCATT against ZNF692, for which the median seed-adjusted z-score is 0.556. Consider CAUUCUGUGGUGAAACAUUTT against SCLY, for which the median seed-adjusted z-score was 0.00396. As for GGAUCAGUAUGGGCAAAGATT against CALB1, the figure is 0.191; as for GAGUCAUUAUUGACAACAATT against APH1B, -0.135; as for CCCUCCAAAUAGCAAAUGUTT against PCOLCE2, -1.15 (active). Turning to GGUUUGAAAUUCUAACAAATT against TXNDC6, the median seed-adjusted z-score was 0.156. The same measure for GAGUGAGAGCUGUAGAAAATT against CREB3: 0.0509; for GGUGGAGACAUUUACAUCUTT against CREB3L1: 0.708; for CAAUUGGAAUCGUCUUUUUTT against UBAC2: 0.611. As for CCAACGAGCGAGCAGCUUATT against BARX1, the figure is 1.63 (active); as for GGAUCAAGCUCACAAGGGATT against WDR36, 0.00836; as for GGACAGACACGUCAGCAAATT against TMEM171, 0.278. The same measure for GCUGCUUGUGGAUUCGCUATT against TLN2: -0.0106; for GCAGCUUUAACCAUUAAAATT against LTB4R: 0.498; for UCCAGACUCUGGUCACCAATT against CREB3L1: 0.708.

Consider CCUUCUCAAUGGAUUCCAATT against VN1R1, for which the median seed-adjusted z-score was 0.531. In the case of GUGUUUAAGGGCUUUUGAATT against CBR3, the median seed-adjusted z-score was 0.057. As to GAGGUAAUCUGGGUGCACATT against PARK7, the median seed-adjusted z-score is -0.357. Turning to GUGGUGCAGUUUUUCGUAATT against THOC2, the median seed-adjusted z-score was -1.22 (active). Take GGAAUGCAAUUCUCAGAGATT against LCN2: the median seed-adjusted z-score was 0.123. For CCAAAGAACUUAAGGAUUUTT against NEURL2, the median seed-adjusted z-score is 1.39 (active). As for GAGAAAAAGCGGAUCAAGATT against GRK6, the figure is -0.862; as for GACUAAUGGAUGAAGCUAATT against PBK, -0.311; as for GUAGGACUCUCAUUCGGGATT against CCND1, -0.912. The same measure for GGGUUACAGCUAAAAUUGUTT against OC90: 0.216; for GUACCUCAAUUUAAUAUCUTT against UGCGL2: -0.456. As for GUAUCAUGGAUGGAAAAGATT against ASRGL1, the figure is 0. Take GAAUCUGUCUUAGAUCUCATT against PRDM2: the median seed-adjusted z-score is 1.12 (active). As for GGAUCUACGUGUACGUCAATT against LPAR3, the median seed-adjusted z-score was -0.3. The same measure for CGUCAGCUAUGUAAUGUUUTT against SLC22A7: -0.387; for GGAAUGAUCUGACUAACUUTT against PECI: -0.0254.

With CCAUCGCUUUCAGCAGACATT against DLX6, the median seed-adjusted z-score is 0.0275. Take GCUCCAGUCUCACUAAACATT against ZNF552: the median seed-adjusted z-score was 0.437. The same measure for GGAUUACAGCAGGUGCAGATT against MED8: -1.61 (active); for GAAGUUCUCUUUACAACCATT against RFX2: 0.271; for GAACCACAAUGUUAACAAUTT against CYBRD1: 0.623. The same measure for AGACUUUAAGGAGAAAACATT against YAF2: 0; for GAAUCGCAAGGAUAUGAUATT against MSH2: 0. On to AAGUUCCUAUCGGUCGUAUTT against HBZ, for which the median seed-adjusted z-score was -0.0054. Turning to CCAAAGGAGUCAGCACUGUTT against PLXNA1, the median seed-adjusted z-score was 0. Take AGACAAAGAUUGAUAAACATT against SLC24A3: the median seed-adjusted z-score was 0.0177. The same measure for GCAGUUCGGCAGUAUCUGUTT against PSMD6: -1.03 (active). On to CAGUACAGGUUGAGUCAAATT against LRRFIP1, for which the median seed-adjusted z-score is -0.181. On to CAUUCCCUGUUGUAAUCAATT against MDH1, for which the median seed-adjusted z-score is -0.154.

As for GGAAAUCCAUCUACCGCUATT against SORL1, the median seed-adjusted z-score was 0.357. Consider AGUACUUUGUAUUGGGAUATT against RCE1, for which the median seed-adjusted z-score is -1.19 (active).

On to CUCCUAAAGUGCAUCGCAATT against GUF1, for which the median seed-adjusted z-score is 0.119. As for CAAAAUCCUUUGUGAGUAATT against GPR174, the median seed-adjusted z-score was -0.324. For the sequence CACCCAACACCAAACUGUATT against HSPB6, the median seed-adjusted z-score was 0.394.

For the sequence GAUUAAUCCUUCAAUGAUUTT against TAF9B, the median seed-adjusted z-score was -0.0247. Consider GGAUCGAGUUUGAUAACGATT against ITGA6, for which the median seed-adjusted z-score is -0.224. On to CUAUACUCUUCGCUCCUAUTT against SIGMAR1, for which the median seed-adjusted z-score was -1.4 (active). For the sequence GCCUUCUGAUGGUAGAUCUTT against RANBP17, the median seed-adjusted z-score is -0.123.

For the sequence AGUUGGGAUUAAUACUUCATT against CCL7, the median seed-adjusted z-score was 0.23. As for GAAUGUCAUCCGUAUUUCATT against AKR1C3, the figure is -0.00538; as for AGCUGAUGUUCGAGCAGUATT against ACTL6B, 0.0703; as for GCCUGAUACAAAAUCAACATT against TRPC5, -1.14 (active). The same measure for AGAACAACCUGGACUAUAUTT against PPP5C: 0.473. The same measure for GUGGGAAAGUCUAUGGAAATT against KLF9: 0.767.

Turning to GGAAGCUCCUUGUCAAGAUTT against MECP2, the median seed-adjusted z-score was -0.332. Turning to GCAUUUACACUGUAUAUUATT against POU4F2, the median seed-adjusted z-score was 1.46 (active).

In the case of GACGGAAAGACUUACGUUATT against EIF2AK2, the median seed-adjusted z-score was 0.419.

With GGGAAUUACCAGUUACGGATT against TMPRSS12, the median seed-adjusted z-score was 0.0961. On to GACUGACCAUACUGAUAUUTT against NPY5R, for which the median seed-adjusted z-score is 0.213. The same measure for GGGCUGUUGUAAUAGUGGATT against SFPQ: -1.15 (active); for UAAUUGACCUGACCAGUUUTT against SLC30A8: -0.767. With AGAUCACUGUAUCACCUCUTT against VDR, the median seed-adjusted z-score was -0.031. Turning to GGCUGUUCGAGUCCUGAAATT against FMO1, the median seed-adjusted z-score is 0.323. The same measure for CAGUGCAACCUGGAGAGAATT against NRBP2: 0.093. The same measure for AGUUUAAUCGGAAAGCCUUTT against NANS: -1.54 (active); for GAAUUCACUUCAGAGCAAUTT against LMO4: -0.067. As for GGACACAUCUCGGACAGCATT against KLK9, the figure is -0.476; as for GCAGGAGACUCAAAGAUUUTT against DDO, -0.202. As to GGAAAUUGCUUACAGGAAATT against ARSJ, the median seed-adjusted z-score is -0.0978. For CAAUGGUCCAAGUCUAACATT against EEF1E1, the median seed-adjusted z-score was -1.45 (active). Take GGAAUGUCACGGCUAAUCATT against PITPNM3: the median seed-adjusted z-score is -0.0378. For the sequence CUACUUUUAUCUUGCAUAATT against ZNF264, the median seed-adjusted z-score is 0.617.

Turning to CGGAAAAUCAGCAACAUCATT against EPS8L2, the median seed-adjusted z-score was -0.497. The same measure for GAUUAUAUUUGUCCAGCUATT against ESR2: -1.1 (active); for GGAACCCUUUGAUCAAUUUTT against ADAMTS7: 0.146.

AGUCCUCUAUCAACCUCUUTT against RXFP3: the median seed-adjusted z-score is -0.0651.

As to GCAUCGUGGGCAUAGCGUATT against PCSK6, the median seed-adjusted z-score was 0. On to CAGAUACUUUAGGACUCAATT against UGT2B4, for which the median seed-adjusted z-score was 0.0707. Turning to GAUCGUUUCCUAUACAGUATT against ESPL1, the median seed-adjusted z-score is 0.871. As for GCAACUUCGUGAGAUUACATT against COLEC12, the figure is -1.04 (active); as for GAUAAAAGGUUACAAACGATT against HIF1AN, -0.0315. The same measure for CCAUGUUCAUCAAAACUCUTT against ARHGAP1: -1.14 (active); for GGACCUAUGAGCAACGAAATT against ATP1A4: 0.116. As to UCCUAUCAGAAGUUGCAUATT against RKHD4, the median seed-adjusted z-score is 0.0683.
